High-throughput results deposited in PubChem by National Center for Advancing Translational Sciences (NCATS).
A selection: hits, their analogues and other compounds. The true share with any hit is near 21%.
Pf growth 48h: P. falciparum growth inhibition at 48 hours (one generation); P. falciparum luciferase growth in erythrocytes, 48 h; Potency, µM (titrated, usually from 28.7 µM), for inactives: top-dose activity change, negative = inhibition, actives largely listed as inhibitors; 310,000 compounds, 5.9% hits; further: potency means the concentration at half of the fitted maximal effect; on the % scale 0 is the no-effect control and ±100 the full control effect
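Cell-based growth assay: transgenic P. falciparum expressing firefly luciferase, cultured in red cells within RPMI 1640 containing 0.5% w/v Albumax, 24 mM bicarbonate and gentamycin. A drop in luciferase activity indicates inhibition.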
NS1 inh: inhibitors of influenza NS1 protein function; Potency, µM (highest dose often 46.1 µM), for the others: at the highest dose activity, positive = more growth; 270,000 compounds, 0.4% hits; calls by dose curve; further: potency means the concentration at half of the fitted maximal effect; actives are rising curves; nearly all actives have a fitted effect of over 50% in size
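Growth recovery, yeast-based: influenza A NS1 expressed in S. cerevisiae causes slow growth, and suppressors are detected by OD600. The parent strain without NS1 is used as positive control.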
Cycloheximide cs: affects cycloheximide protein synthesis inhibition readout, counter-screen. cell reporter, cycloheximide protein synthesis inhibition counterscreen. max response, %. 300,000 compounds, 12% hits. AID 2314; in the data active means max response mostly above about 13%, no sharp cut-off; inactive means mostly below about 14%; further: read at 38.3 µM for the half of the compounds with a filed dose; 0% is about no effect
Sm TGR inh: blocks Schistosoma mansoni thioredoxin glutathione reductase. Q962Y6. purified TGR, DTNB reduction, TNB absorbance 405 nm. Potency, µM (titrated, usually from 114 µM), for inactives: at the highest dose activity change, negative = inhibition, usual class: inhibitors. 360,000 compounds, 3% hits; further: potency means the concentration at half of the fitted maximal effect; on the % scale 0 is the no-effect control and ±100 the full control effect; nearly all actives have a fitted effect of over 60% in size
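TGR 20 nM + NADPH 100 uM (dispensed conc.), cpd preinc 15 min RT; start with NADPH (500 uM addition) then DTNB (15 mM addition). Kinetic TNB absorbance, 405 nm filter. Four-parameter Hill fit across titration.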
Shiga inhibitor: inhibitors of Shiga toxin in Vero cells. AID 2315. inhibition, % at 38.7 µM. Vero cells, Shiga toxin protein synthesis inhibition reporter. 290,000 compounds, 9.2% hits; in the data active means inhibition mostly above about 28%, no sharp cut-off; inactive means mostly below about 43%; further: 0% is about no effect
Pf growth 96h: inhibits malaria parasite growth, 96 h; P. falciparum luciferase reporter growth, 96 h; Potency, µM (doses to about 28.7 µM), inactives show at the highest dose activity change, negative = inhibition, usual class: inhibitors; 320,000 compounds, 6.9% hits; AID 504834; further: potency means the concentration at half of the fitted maximal effect; on the % scale 0 is the no-effect control and ±100 the full control effect
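96 h incubation, 37 C, 5% CO2, of luciferase-reporter P. falciparum-infected RBCs (2% hematocrit, 0.05% parasitemia final) with test compounds; endpoint luminescence.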
* hit, by the source's call; ? = inconclusive; . = no result given; [ ] = dose if it differs, or a comment. Unless noted, the call rests on the fitted dose curve; in most records, active means well fitted curve in the direction sought with a large enough effect; inconclusive means small, poorly fitted or top-dose-only effect, or another doubt; inactive means no such curve, though single readings can be large; an effect the other way counts as inactive or inconclusive.

SMILES	Pf growth 48h	NS1 inh	Cycloheximide cs	Sm TGR inh	Shiga inhibitor	Pf growth 96h
O=c1c([N+](=O)[O-])c(N2CCOCC2)c2ccccc2n1-c1ccccc1	-4%	0%	-3	1%[57.1 µM]	-33	13%
CCN(CC)c1ccc(NC2=C(Cl)C(=O)c3ccccc3C2=O)cc1	40%	-13%	60*	2.2µM*	128*	2.9µM*
O=C(NCc1ccon1)C1CCC(=O)N(Cc2cccc(C(F)(F)F)c2)C1 (stereo not drawn)	35%	-3%	20*	5%	39	81%
CCC(=O)Oc1ccc(C2Nc3ccccc3-c3nnc(SC)nc3O2)cc1 (stereo not drawn)	.	.	.	2%	.	.
CCCOC(=O)c1sc2nc3c(cc2c1N)C(=O)CCC3	108%	-7%	11	-2%	42	.
COc1ccc(/C=C(\C#N)C(=O)NC2CCS(=O)(=O)C2)cc1OC (stereo not drawn)	-4%	17%	-7	1%	-9	0%
COc1ccc(CNC(=O)C2CCC(=O)N(CC3CCCCC3)C2)cc1 (stereo not drawn)	-7%	-2%	-5	0%	-15	2.3µM*
Cc1cccc(-n2c(SCC(=O)N3CC(=O)Nc4ccccc43)nc3ccccc3c2=O)c1C	?	?	-4	-19%	14	3.7µM*
O=C(Nc1cc(Cl)ccc1N1CCOCC1)c1cc2ccccc2o1	-17%	3%	-2	12%	-6	14%
COc1ccc(NC(=O)c2ccc3nc[nH]c3c2)cc1	3%	4%	38*	5%	62*	-5%
CCN1C(=O)c2n[nH]c(C(=O)OC)c2C1=O	?	24%	6	7%	5	10µM*
O=C(/C=C/c1ccco1)NCC(=O)N/N=C/c1ccc(Cl)cc1	9%	.	8	14µM*	19	6%
CCS(=O)(=O)N1CCC(C(=O)Nc2cc(C)ccc2O)CC1	-6%	12%	1	-2%	18	12µM*
N=c1c2c(-c3ccccc3)c(-c3ccccc3)oc2ncn1CCCN1CCOCC1	13µM*	-18%	-6	-5%	-9	12µM*
C#C[C@@]1(O)CC[C@@H]2[C@@H]3CCC4=C(CCC(=O)C4)[C@H]3CC[C@]21C	-6%[12.8 µM]	.	.	.	.	1%[12.8 µM]
Cc1ccc2c(C(=O)CN3CCCC(C)C3)c(C)[nH]c2c1 (stereo not drawn)	-9%	1%	5	35µM*	-4	1%
Cc1ccc(C)c(Cn2nnc3c(=O)[nH]c(C4CCCN(C(=O)C5CCCCC5)C4)nc32)c1 (stereo not drawn)	6.6µM*	-12%	-4	4%	-13	3%
O=C(c1ccc(N2CCCCC2)c([N+](=O)[O-])c1)N1CCOCC1	12%	2%	-3	9%	-14	?
NC(=O)c1ccc(NCC2COc3ccccc3O2)c([N+](=O)[O-])c1 (stereo not drawn)	57%	-2%	33*	13%	29	36%
COc1ccc(CN2CCc3cc(OC)c(OC)cc3C2)cc1O	40%	1%	-3	-10%	-9	44%
CC(=O)Nc1nc2ccc(Br)cc2s1	93%	-75%	21*	2%	40	?
Cc1cccc(NC(=O)CSc2ccc(-c3cccs3)nn2)c1C	8%	3%	13*	-2%	11	16%
N=c1c2c3c(sc2ncn1Cc1ccco1)CCCCC3	43%	29%	21*	-13%	42	?
CC1(C)C2CC=C(/C=N/NC(=O)c3ccc(O)cc3)C1C2 (stereo not drawn)	-5%	2%	15*	-10%	68	-15%
Cc1cccc(N2CCN(CCCNC(=O)c3sc4ncccc4c3-n3cccc3)CC2C)c1 (stereo not drawn)	.	.	.	1%	.	.
SMILES	Pf growth 48h	NS1 inh	Cycloheximide cs	Sm TGR inh	Shiga inhibitor	Pf growth 96h
COc1cc(NC(=S)Nc2ccc(Br)cc2Cl)c(OC)cc1Cl	?	15%	-1	-21%	-18	?
Cc1ccccc1NC(=O)COc1coc(CN2CCN(c3ccccc3)CC2)cc1=O	?	.	.	-16%	.	-21%
Cn1c(=O)c2c(-c3ccc(Cl)cc3)ccnc2n(C)c1=O	.	.	.	41%	.	.
CC(C)c1ccc(S(=O)(=O)N2CCN(C(=O)CCNC(=O)Nc3ccccc3)CC2)cc1	12µM*	.	.	-8%	.	?
COc1cccc(C2=NOC(C(=O)NCc3cccs3)C2)c1 (stereo not drawn)	1%	-17%	26*	4%	54*	18%
CC1CC(=O)N(c2ccc(NCCc3ccc(O)cc3)c([N+](=O)[O-])c2)C1=O (stereo not drawn)	?	.	22*	-6%	41*	-7%
CCC(NC(=O)c1ccccc1NC(=O)c1ccc(OC)cc1)C(=O)N1CCCC1 (stereo not drawn)	44%	-8%	46*	-4%	34*	-12%
O=C(CO)N/N=C/c1ccc(Cl)cc1	1%	7%	0	0%	-14	8%
CCOC(=O)C1=C(N)OC2=C(C(=O)CCC2)C12C(=O)N1c3c(ccc(C)c32)C(C)=CC1(C)C (stereo not drawn)	?	-32%	-1	-2%	-7	12µM*
CC(NS(=O)(=O)c1ccccc1)C1COc2ccccc2O1 (stereo not drawn)	.	-11%	31*	0%	2	54%
COc1ccccc1C(=O)Nc1cc(Cl)ccc1-n1cncn1	?	-3%	3	9%	5	?
COc1cc(CN=C(C)c2c(O)n(C3CCCCC3)c(=O)[nH]c2=O)cc(OC)c1	?	8%	-4	17%	-3	0%
Cc1ccc(C(c2sc3nc(-c4ccco4)nn3c2O)N2CCN(c3ccc(F)cc3)CC2)cc1 (stereo not drawn)	.	.	.	-8%	.	.
O=C(COC(=O)c1ccco1)NCc1ccc2c(c1)OCO2	4%	1%	10	4%	33	1%
C#C[C@]1(O)CC[C@H]2[C@H]3CCc4cc(O)ccc4[C@@H]3CC[C@@]21C	.	.	-1	.	-5	.
COCCCNC(=O)Cn1nc(-c2ccccc2OC)ccc1=O	5%	7%	-3	5%	21	21%
CCC(C)[C@H](NC(=O)[C@@H]1CSC2c3ccccc3C(=O)N21)C(=O)NCc1ccco1 (stereo partly drawn)	15%	6%	1	45µM*	4	-6%
Cc1ccc(-c2nc3cc(Cl)ccc3o2)cc1	299%	7%	46*	-6%	123*	.
N/C(=N\OC(=O)c1ccccc1Cl)c1ccccn1	127%	-44%	2	1%	-11	-76%
CC1=CC(=Nc2c(C)n(C)n(-c3ccccc3)c2=O)C=C(C)C1=O	7%	15%	5	50µM*	-7	?
CCCCOC(=O)c1ccc(NC(=O)c2cc(-c3cccs3)on2)cc1	.	.	.	-1%	.	.
Cc1ccc(S(=O)(=O)Cn2nnnc2CN2CCCC3(CCCCC3)C2)cc1	13µM*	-42%	-2	?	3	.
COc1cc(NC(=O)C(NS(=O)(=O)c2ccc3c(c2)CCCC(=O)N3)C(C)C)cc(OC)c1 (stereo not drawn)	.	.	.	-8%	.	.
